This note sets out measurements from publication PMC7862700, “An all-to-all approach to the identification of sequence-specific readers for epigenetic DNA modifications on cytosine”.

Common to all, as to experiment: DAPPL (digital affinity profiling via proximity ligation, sequencing); 10 mM Tris-HCl pH 7.5, 50 mM NaCl, 1 mM DTT, 4% glycerol, room temperature, 30 min; GST-TFs on glutathione beads, 16-mer random dsDNA library, 0.1% formaldehyde crosslink after washing; high values mean tight binding
In one test the target is T1, FEV (Homo sapiens, UniProt Q99581 1-238).
T1 sequence: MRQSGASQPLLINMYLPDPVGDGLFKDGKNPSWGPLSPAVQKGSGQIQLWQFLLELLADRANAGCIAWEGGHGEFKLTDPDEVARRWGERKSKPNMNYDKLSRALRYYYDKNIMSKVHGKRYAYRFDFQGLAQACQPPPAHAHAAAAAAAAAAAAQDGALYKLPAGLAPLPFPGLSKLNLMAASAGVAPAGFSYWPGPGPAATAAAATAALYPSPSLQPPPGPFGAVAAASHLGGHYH
The settings on record: protein: recombinant; tags: N-terminal GST; dsDNA, one strand shown. Summed up:
(§1)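 Binding signal is each hexamer's read frequency for a factor divided by its frequency in the tag-only sample. The factors were GST-fused human transcription factors from yeast, captured on glutathione beads, DNA-barcoded and pooled with that sample. Pools were incubated with 200 nmole of a random double-stranded 16-mer DNA library in Tris/NaCl/DTT/glycerol buffer at room temperature for 30 min, then washed, crosslinked with 0.1% formaldehyde, proximity-ligated with BsaI/T4 ligase (1 h, 37 °C), PCR-amplified and sequenced on an Illumina NextSeq500.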

A further test deals with ETV5 (Homo sapiens, UniProt P41161 1-510). To be noted: protein: recombinant; tags: N-terminal GST; dsDNA, one strand shown. Summed up: as §1
The target in a further test is HSF1 (Homo sapiens, UniProt Q00613 1-529). The settings on record: protein: recombinant; tags: N-terminal GST; chain copies: 3; dsDNA, one strand shown. Summed up: as §1
In the next test the target is T2, SPIC (Homo sapiens, UniProt Q8N5J4 1-248).
T2 sequence: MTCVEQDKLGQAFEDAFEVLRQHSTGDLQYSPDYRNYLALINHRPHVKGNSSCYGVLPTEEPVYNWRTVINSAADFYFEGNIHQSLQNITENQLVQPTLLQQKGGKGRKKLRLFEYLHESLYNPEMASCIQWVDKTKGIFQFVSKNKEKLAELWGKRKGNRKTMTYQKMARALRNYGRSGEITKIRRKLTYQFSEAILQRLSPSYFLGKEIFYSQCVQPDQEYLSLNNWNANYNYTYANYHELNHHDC
To be noted: protein: recombinant; tags: N-terminal GST; dsDNA, one strand shown. In a few lines: as §1

The target of another test is ELF4 (Homo sapiens, UniProt Q99607 1-663). To be noted: protein: recombinant; tags: N-terminal GST; dsDNA, one strand shown. In a few lines: as §1
For the next test, the target named is T3, ELK4 (Homo sapiens, UniProt P28324-2 1-405).
T3 sequence: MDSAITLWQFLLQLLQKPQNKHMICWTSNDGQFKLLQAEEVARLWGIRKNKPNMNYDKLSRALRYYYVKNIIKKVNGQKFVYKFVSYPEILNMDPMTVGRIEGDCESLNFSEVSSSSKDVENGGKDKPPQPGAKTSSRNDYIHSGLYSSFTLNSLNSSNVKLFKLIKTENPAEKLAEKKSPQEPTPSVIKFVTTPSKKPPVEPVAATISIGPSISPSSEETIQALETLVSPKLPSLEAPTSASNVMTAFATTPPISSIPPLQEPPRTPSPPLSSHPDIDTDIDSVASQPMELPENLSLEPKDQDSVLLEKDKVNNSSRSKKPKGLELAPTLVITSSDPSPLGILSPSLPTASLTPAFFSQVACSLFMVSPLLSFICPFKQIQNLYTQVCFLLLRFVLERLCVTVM
To be noted: protein: recombinant; tags: N-terminal GST; dsDNA, one strand shown. Summed up: as §1

In another test the target is T4, ETV2 (Homo sapiens, UniProt O00321 1-342).
T4 sequence: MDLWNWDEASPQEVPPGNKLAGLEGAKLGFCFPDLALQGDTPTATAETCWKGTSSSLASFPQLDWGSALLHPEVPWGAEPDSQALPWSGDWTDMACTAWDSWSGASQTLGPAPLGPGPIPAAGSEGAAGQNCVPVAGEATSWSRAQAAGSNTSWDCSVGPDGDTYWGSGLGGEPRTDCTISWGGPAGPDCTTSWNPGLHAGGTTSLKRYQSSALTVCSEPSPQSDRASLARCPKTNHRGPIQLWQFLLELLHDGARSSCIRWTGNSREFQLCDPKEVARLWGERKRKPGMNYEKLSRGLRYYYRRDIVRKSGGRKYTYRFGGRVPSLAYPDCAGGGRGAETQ
To be noted: protein: recombinant; tags: N-terminal GST; dsDNA, one strand shown. In a few lines:
as §1

A further test addresses T5, ELF3 (Homo sapiens, UniProt P78545 1-371).
T5 sequence: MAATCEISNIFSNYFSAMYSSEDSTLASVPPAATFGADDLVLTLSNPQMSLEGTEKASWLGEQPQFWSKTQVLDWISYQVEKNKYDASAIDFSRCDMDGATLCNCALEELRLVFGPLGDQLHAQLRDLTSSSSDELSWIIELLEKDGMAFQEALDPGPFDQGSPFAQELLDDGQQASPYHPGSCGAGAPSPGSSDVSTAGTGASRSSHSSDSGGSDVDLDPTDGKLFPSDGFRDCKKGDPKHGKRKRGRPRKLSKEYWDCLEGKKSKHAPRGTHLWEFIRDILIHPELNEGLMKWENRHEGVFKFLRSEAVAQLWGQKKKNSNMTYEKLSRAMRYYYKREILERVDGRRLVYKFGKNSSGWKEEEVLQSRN
The settings on record: protein: recombinant; tags: N-terminal GST; dsDNA, one strand shown. In a few lines: as §1

The target of another test is CRX (Homo sapiens, UniProt O43186 1-299). The settings on record: protein: recombinant; tags: N-terminal GST; dsDNA, one strand shown. In a few lines: as §1
The target in another test is ETV1 (Homo sapiens, UniProt P50549 1-477). To be noted: protein: recombinant; tags: N-terminal GST; dsDNA, one strand shown. In a few lines: as §1
A further test deals with T6, ERF (Homo sapiens, UniProt P50548 1-548).
T6 sequence: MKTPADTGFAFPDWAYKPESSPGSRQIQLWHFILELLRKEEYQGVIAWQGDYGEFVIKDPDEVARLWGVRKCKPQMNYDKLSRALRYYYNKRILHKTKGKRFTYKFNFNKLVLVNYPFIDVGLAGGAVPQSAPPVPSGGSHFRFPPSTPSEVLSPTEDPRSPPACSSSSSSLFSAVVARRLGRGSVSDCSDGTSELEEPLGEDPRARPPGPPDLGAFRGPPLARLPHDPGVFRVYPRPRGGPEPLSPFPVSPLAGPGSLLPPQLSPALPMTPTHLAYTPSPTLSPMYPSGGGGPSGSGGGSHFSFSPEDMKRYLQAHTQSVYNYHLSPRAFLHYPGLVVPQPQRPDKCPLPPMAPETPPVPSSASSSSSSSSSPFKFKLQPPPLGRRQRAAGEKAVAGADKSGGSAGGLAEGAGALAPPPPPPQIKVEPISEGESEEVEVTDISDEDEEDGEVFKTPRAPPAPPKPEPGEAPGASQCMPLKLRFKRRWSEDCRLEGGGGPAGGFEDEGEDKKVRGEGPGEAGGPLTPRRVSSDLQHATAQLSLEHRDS
To be noted: protein: recombinant; tags: N-terminal GST; dsDNA, one strand shown. In a few lines:
as §1

The target of another test is T7, ETV3L (Homo sapiens, UniProt Q6ZN32 1-361).
T7 sequence: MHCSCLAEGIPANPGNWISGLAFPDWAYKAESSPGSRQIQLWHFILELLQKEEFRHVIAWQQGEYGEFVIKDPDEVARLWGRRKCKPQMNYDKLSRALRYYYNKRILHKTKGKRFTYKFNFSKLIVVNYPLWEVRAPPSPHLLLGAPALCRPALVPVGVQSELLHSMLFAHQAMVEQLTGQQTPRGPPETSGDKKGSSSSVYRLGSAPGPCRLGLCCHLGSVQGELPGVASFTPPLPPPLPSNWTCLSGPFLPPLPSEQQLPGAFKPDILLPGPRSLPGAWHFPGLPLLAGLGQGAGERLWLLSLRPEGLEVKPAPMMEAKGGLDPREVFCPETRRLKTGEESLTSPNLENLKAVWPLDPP
To be noted: protein: recombinant; tags: N-terminal GST; dsDNA, one strand shown. In a few lines:
as §1

The next test has as its target T8, ETS2 (Homo sapiens, UniProt P15036 1-469).
T8 sequence: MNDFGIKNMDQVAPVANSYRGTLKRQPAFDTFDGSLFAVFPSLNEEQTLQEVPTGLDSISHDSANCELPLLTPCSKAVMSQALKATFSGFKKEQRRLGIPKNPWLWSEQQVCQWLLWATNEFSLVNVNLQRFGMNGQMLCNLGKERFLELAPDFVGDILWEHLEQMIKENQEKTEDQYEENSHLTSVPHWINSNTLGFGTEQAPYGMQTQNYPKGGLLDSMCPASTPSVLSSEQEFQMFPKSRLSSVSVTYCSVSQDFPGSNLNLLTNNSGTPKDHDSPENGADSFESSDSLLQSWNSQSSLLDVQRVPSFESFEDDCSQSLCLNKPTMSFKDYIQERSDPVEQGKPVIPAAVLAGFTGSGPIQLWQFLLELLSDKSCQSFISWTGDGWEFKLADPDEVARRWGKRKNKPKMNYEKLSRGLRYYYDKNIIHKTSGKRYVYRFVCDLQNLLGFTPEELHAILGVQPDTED
To be noted: protein: recombinant; tags: N-terminal GST; dsDNA, one strand shown. In a few lines:
as §1

The target of another test is T9, SPDEF (Homo sapiens, UniProt O95238 1-335).
T9 sequence: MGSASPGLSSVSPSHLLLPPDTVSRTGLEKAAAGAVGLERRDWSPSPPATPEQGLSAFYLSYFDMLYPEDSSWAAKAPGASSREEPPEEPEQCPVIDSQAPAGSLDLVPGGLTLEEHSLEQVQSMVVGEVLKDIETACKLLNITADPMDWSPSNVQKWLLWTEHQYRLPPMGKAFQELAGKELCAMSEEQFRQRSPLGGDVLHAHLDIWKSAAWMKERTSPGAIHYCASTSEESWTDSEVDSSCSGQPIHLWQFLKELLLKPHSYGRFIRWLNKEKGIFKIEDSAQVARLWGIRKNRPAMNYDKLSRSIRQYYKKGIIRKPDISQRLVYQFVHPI
The settings on record: protein: recombinant; tags: N-terminal GST; dsDNA, one strand shown. In a few lines: as §1

The target in the next test is T10, ETV7 (Homo sapiens, UniProt Q9Y603 1-341).
T10 sequence: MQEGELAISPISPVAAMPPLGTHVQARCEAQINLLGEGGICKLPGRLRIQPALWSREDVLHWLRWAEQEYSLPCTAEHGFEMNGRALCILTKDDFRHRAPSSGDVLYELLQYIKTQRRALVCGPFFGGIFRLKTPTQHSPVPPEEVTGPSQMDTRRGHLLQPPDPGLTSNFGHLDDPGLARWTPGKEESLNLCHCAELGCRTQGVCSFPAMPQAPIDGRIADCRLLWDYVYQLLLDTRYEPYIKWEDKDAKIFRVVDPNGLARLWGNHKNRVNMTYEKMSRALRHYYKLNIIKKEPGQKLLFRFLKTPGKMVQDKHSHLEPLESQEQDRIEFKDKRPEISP
To be noted: protein: recombinant; tags: N-terminal GST; dsDNA, one strand shown. Summed up:
as §1

The target of the next test is T11, ELF5 (Homo sapiens, UniProt Q9UKW6-2 1-255).
T11 sequence: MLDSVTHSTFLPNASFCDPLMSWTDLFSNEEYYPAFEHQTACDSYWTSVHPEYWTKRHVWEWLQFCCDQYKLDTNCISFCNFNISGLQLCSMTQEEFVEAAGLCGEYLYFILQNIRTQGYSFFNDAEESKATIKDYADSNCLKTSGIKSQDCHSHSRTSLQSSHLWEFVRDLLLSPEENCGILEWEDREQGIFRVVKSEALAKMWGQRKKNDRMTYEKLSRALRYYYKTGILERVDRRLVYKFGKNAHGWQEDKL
The settings on record: protein: recombinant; tags: N-terminal GST; dsDNA, one strand shown. In a few lines: as §1

A further test concerns the target T12, ETV3 (Homo sapiens, UniProt P41162-2 1-143).
T12 sequence: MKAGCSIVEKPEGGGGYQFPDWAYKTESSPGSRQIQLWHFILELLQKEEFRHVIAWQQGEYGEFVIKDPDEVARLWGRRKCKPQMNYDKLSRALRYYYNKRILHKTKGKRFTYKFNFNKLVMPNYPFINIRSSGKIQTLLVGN
The settings on record: protein: recombinant; tags: N-terminal GST; dsDNA, one strand shown. Summed up: as §1

The target in another test is ETV6 (Homo sapiens, UniProt P41212 1-452). The settings on record: protein: recombinant; tags: N-terminal GST; dsDNA, one strand shown. Summed up:
as §1

CRX, sequence (O43186 whole entry): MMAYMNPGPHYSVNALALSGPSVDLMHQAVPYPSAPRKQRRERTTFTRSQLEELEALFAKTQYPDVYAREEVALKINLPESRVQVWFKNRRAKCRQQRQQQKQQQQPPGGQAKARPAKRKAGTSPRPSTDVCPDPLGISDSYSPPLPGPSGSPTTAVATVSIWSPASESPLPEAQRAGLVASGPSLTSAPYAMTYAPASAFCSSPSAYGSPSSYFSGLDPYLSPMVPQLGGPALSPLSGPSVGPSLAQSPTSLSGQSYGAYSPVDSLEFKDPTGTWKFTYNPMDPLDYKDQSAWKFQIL
ETV6, sequence (P41212 whole entry): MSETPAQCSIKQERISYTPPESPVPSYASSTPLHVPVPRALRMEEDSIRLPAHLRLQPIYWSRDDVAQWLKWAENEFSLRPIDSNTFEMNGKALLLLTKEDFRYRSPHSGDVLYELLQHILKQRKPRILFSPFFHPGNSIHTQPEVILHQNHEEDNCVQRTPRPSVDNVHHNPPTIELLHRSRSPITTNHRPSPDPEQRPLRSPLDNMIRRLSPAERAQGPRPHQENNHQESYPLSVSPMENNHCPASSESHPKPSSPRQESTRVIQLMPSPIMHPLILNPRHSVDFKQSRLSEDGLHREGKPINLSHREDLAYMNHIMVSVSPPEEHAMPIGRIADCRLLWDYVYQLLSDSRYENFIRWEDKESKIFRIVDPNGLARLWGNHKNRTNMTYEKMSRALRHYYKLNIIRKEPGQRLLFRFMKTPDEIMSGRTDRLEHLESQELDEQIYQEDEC
ELF4, sequence (Q99607 whole entry): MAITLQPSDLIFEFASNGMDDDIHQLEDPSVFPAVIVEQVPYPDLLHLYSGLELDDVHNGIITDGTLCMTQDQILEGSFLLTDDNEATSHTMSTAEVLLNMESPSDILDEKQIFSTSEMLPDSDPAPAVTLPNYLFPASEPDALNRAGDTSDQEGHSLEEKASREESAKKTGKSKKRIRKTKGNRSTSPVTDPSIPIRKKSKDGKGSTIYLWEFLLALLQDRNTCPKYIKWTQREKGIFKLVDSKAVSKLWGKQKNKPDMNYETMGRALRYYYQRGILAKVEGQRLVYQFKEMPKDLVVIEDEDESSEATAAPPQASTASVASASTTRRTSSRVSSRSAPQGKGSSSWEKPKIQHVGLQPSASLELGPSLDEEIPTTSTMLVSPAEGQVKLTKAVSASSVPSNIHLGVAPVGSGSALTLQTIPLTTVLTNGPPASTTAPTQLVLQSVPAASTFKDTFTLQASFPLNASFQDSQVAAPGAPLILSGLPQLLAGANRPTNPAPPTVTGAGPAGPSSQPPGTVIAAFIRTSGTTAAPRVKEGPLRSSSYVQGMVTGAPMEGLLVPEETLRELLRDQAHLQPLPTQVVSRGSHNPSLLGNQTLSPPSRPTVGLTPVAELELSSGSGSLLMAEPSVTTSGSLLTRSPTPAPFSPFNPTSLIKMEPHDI
ETV1, sequence (P50549 whole entry): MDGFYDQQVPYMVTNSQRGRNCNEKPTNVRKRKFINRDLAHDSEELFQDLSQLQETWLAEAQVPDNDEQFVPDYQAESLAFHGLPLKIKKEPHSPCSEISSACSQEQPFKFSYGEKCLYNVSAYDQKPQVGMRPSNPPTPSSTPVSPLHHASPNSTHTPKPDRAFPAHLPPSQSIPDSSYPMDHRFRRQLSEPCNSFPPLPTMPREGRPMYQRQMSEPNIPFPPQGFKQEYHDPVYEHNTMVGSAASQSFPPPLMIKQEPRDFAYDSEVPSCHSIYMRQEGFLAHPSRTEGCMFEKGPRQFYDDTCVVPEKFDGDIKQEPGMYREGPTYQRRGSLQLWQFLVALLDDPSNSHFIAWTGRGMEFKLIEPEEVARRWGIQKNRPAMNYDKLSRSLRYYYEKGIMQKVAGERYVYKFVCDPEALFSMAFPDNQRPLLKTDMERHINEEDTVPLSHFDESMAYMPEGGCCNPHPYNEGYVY
HSF1, sequence (Q00613 whole entry): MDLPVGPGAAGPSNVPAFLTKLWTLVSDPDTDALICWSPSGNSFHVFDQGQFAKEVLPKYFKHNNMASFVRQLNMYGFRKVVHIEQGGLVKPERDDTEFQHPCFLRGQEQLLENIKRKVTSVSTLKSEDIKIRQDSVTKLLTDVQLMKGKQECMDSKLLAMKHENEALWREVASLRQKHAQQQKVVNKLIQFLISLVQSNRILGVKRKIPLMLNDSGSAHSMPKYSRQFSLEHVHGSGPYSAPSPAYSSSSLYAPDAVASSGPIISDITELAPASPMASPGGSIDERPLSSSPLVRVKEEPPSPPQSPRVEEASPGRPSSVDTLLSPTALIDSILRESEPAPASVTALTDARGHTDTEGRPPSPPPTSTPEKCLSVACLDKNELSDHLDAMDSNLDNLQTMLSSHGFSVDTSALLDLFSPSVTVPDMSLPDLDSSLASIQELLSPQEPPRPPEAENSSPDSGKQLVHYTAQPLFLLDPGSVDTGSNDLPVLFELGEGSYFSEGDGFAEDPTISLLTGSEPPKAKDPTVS
ETV5, sequence (P41161 whole entry): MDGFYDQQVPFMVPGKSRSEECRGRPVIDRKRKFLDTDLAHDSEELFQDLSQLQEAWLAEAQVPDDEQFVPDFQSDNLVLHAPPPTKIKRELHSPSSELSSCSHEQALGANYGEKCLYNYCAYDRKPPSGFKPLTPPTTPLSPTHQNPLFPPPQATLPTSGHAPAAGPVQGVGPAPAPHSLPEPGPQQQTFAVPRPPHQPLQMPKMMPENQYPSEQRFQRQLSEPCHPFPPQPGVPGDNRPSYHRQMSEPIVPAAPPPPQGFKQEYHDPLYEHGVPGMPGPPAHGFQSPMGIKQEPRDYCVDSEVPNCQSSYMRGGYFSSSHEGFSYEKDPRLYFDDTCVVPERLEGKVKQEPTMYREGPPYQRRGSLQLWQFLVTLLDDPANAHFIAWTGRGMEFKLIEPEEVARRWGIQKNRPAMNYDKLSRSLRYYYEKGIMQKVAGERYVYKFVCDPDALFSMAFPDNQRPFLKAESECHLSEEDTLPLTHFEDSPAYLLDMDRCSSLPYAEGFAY

As for CTACTC, the binding signal with FEV was 1.37 fold enrichment (6-mer frequency, TF over GST control); with ETV5 it was 1.35 fold enrichment (6-mer frequency, TF over GST control); with HSF1, 1.32 fold enrichment (6-mer frequency, TF over GST control); in the test with SPIC it was 1.21 fold enrichment (6-mer frequency, TF over GST control); in the test with ELF4 it was 1.37 fold enrichment (6-mer frequency, TF over GST control); in the test with ELK4, 1.41 fold enrichment (6-mer frequency, TF over GST control). Besides, the binding signal in the test with ETV2 was 1.38 fold enrichment (6-mer frequency, TF over GST control); with ELF3, 1.32 fold enrichment (6-mer frequency, TF over GST control); with CRX, 1.28 fold enrichment (6-mer frequency, TF over GST control); with ETV1, 1.32 fold enrichment (6-mer frequency, TF over GST control); with ERF, 1.48 fold enrichment (6-mer frequency, TF over GST control); in the test with ETV3L it was 1.45 fold enrichment (6-mer frequency, TF over GST control). In addition, the binding signal in the test with ETS2 was 1.34 fold enrichment (6-mer frequency, TF over GST control); with SPDEF, 1.29 fold enrichment (6-mer frequency, TF over GST control); with ETV7 it was 1.13 fold enrichment (6-mer frequency, TF over GST control); with ELF5, 1.29 fold enrichment (6-mer frequency, TF over GST control); with ETV3, 1.25 fold enrichment (6-mer frequency, TF over GST control); in the test with ETV6, 1.3 fold enrichment (6-mer frequency, TF over GST control).
